Sampled rows, rich in hits. Any-hit rate of the full collection: about 0.5%.
Menin MLL FP TR: qHTS Assay for Inhibitors Targeting the Menin-MLL Interaction in MLL Related Leukemias: Competition With Texas Red Labeled MLL-derived Mutant Peptide | Menin + Texas Red MLL mutant peptide, fluorescence polarization | Potency, µM (series often up to 61.6 µM), inactives show top-dose FP activity change, negative = inhibition, hits mostly inhibitors | 270,000 compounds, 0.23% hits | AID 1768, 2009; active = well fitted inhibition curve with a large enough effect in the polarisation, with a control signal flat, not every such curve was filed as active; inconclusive = small, poorly fitted or top-dose-only effect, or effect the other way, or a change in a side signal; inactive = no such curve, though single readings can be large or run the other way; the % refers to the polarisation; also: potency is read from the fitted curve at half-maximal effect; % of control where 0% means no effect
CXXC DNA block: qHTS Fluorescence Polarization Assay for Inhibitors of MLL CXXC domain - DNA interaction | Histone-lysine N-methyltransferase 2A (Homo sapiens), Q03164 | MLL-CXXC / FITC-HOXA9 DNA fluorescence polarization | AID 2662, 2010 | 290,000 compounds, 0.037% hits | Potency, µM (doses to about 115 µM), for the others: at the top dose activity change, negative = inhibition, usual class: inhibitors; active = well fitted inhibition curve with a large enough effect in the polarisation, with a control signal flat, not every such curve was filed as active; inconclusive = small, poorly fitted or top-dose-only effect, or effect the other way, or a change in a side signal; inactive = no such curve, though single readings can be large or run the other way; the % refers to the polarisation; also: potency is read from the fitted curve at half-maximal effect
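Steps: dispense CXXC domain solution (7 uM) → pin compounds or unlabeled HOX-A9 DNA control → 5 min ambient → add FLSN-HOX-A9 solution (50 nM) → spin → 30 min ambient → fluorescence polarization. Tris pH 7.5/NaCl/DTT/BSA buffer.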
GoLoco inh red: qHTS Assay for Inhibitors of RGS12 GoLoco Motif Activity (Red Fluorophore); Gai1:RGS12 GoLoco peptide FP, rhodamine, 10 min; 230,000 compounds, 0.44% hits; Potency, µM (series often up to 61.6 µM), inactives show top-dose activity, negative = inhibition, usual class: inhibitors; AID 880, 2007; active = well fitted inhibition curve with a large enough effect, not every such curve was filed as active; inactive = no such curve, though single readings can be large or run the other way; also: potency is read from the fitted curve at half-maximal effect; % is scaled to controls: 0 for no effect and ±100 for the full control effect; nearly all actives have a fitted effect of over 30% in size
TRb-SRC2 inh: qHTS for Inhibitors of the Interaction of Thyroid Hormone Receptor and Steroid Receptor Coregulator 2 | Thyroid hormone receptor beta (Homo sapiens), P10828 | TRbeta-SRC2 peptide binding, fluorescence polarization; receptor liganded with 1 µM T3 | Potency, µM (titrated, usually from 106 µM), inactives show top-dose activity change, negative = inhibition, usual class: inhibitors | 280,000 compounds, 0.065% hits | AID 1469, 2008;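 also: potency is read from the fitted curve at half-maximal effect; plate controls were bound peptide for no effect and peptide without receptor for full effect; nearly all actives have a fitted effect of over 50% in size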
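Polarization signal, normalized between peptide-alone and full complex controls, measured compound effects on T3-liganded human TRb LBD (0.6 uM) binding 20 nM Texas Red SRC2 peptide after 5 hr.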
TexasRed fluor: Total Fluorescence Counterscreen for Inhibitors of the Interaction of Thyroid Hormone Receptor and Steroid Receptor Coregulator 2; TRb/SRC2 Texas Red total fluorescence interference; Potency, µM (top dose mostly 106 µM), inactives show at the highest dose fluorescence change, negative = quenching; 280,000 compounds, 0.29% hits; AID 1479, 2009; active = well fitted curve in either direction with a large enough effect; inconclusive = small, poorly fitted or top-dose-only effect; also: potency is read from the fitted curve at half-maximal effect; % is scaled to controls: 0 for no effect and ±100 for the full control effect
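Human TRb ligand-binding domain at 0.6 uM with 20 nM Texas Red SRC2 peptide in Tris buffer containing 1 uM T3 and 5% DMSO, incubated with compound 5 h at ambient temperature. Total fluorescence (555/632 nm) calculated as parallel + 2 × perpendicular.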
Menin-MLL FL inh: qHTS Assay for Inhibitors Targeting the Menin-MLL Interaction in MLL Related Leukemias: Competition With Fluorescein Labeled MLL-derived Peptide. AID 1766, 2009. FP activity change, % at 61.4 µM. 290,000 tested, under 10 active. Fluorescence polarization, fluorescein-MLL peptide displacement from menin; active = well fitted curve in the direction sought with a large enough effect in the polarisation, not every such curve was filed as active; inconclusive = small, poorly fitted or top-dose-only effect, or effect the other way, or a change in a side signal; inactive = no such curve, though single readings can be large or run the other way; the % refers to the polarisation; also: % of control where 0% means no effect
MLL CXXC FP-Fl: qHTS Fluorescence Polarization (FP) Assay for Inhibitors of MLL CXXC domain - DNA interaction: Fluorescein FP. shares compounds with CXXC DNA block. MLL CXXC-DNA binding, fluorescein FP. Potency, µM (highest dose often 345 µM), for inactives: at the highest dose activity change, negative = inhibition, actives largely listed as inhibitors. 200 compounds, 70% hits. AID 624160, 2012; also: potency is read from the fitted curve at half-maximal effect; nearly all actives have a fitted effect of over 80% in size
MLL CXXC TxRed: qHTS Fluorescence Polarization (FP) Assay for Inhibitors of MLL CXXC domain - DNA interaction: Texas Red FP | shares compounds with CXXC DNA block | MLL CXXC-DNA binding, Texas Red fluorescence polarization | Potency, µM (top dose mostly 345 µM), without a hit: at the top dose activity change, negative = inhibition, most hits filed as inhibitors | 200 compounds, 40% hits | AID 624161, 2012; also: potency is read from the fitted curve at half-maximal effect; % is scaled to controls: 0 for no effect and ±100 for the full control effect; nearly all actives have a fitted effect of over 75% in size
MLL CXXC HTRF: qHTS Fluorescence Polarization (FP) Assay for Inhibitors of MLL CXXC domain - DNA interaction: HTRF Assay; shares compounds with CXXC DNA block; MLL CXXC-DNA binding, HTRF, biochemical; Potency, µM (top dose mostly 172 µM), for inactives: top-dose activity change, negative = inhibition, hits mostly inhibitors; 210 compounds, 30% hits; AID 624162, 2012; also: % is scaled to controls: 0 for no effect and ±100 for the full control effect; nearly all actives have a fitted effect of over 80% in size
* hit, by the source's call; ? = inconclusive; / = no result given; [ ] = remark or other dose. Unless noted, calls follow the shape of the dose curve; as a rule, active = well fitted curve in the direction sought with a large enough effect; inconclusive = small, poorly fitted or top-dose-only effect, or another doubt; inactive = no such curve, though single readings can be large; an effect the other way counts as inactive or inconclusive.

SMILES	Menin MLL FP TR	CXXC DNA block	GoLoco inh red	TRb-SRC2 inh	TexasRed fluor	Menin-MLL FL inh	MLL CXXC FP-Fl	MLL CXXC TxRed	MLL CXXC HTRF
Cc1ccc(NC(=O)CN2C(=O)N/C(=C/c3cccn3-c3ccc(C(=O)O)cc3)C2=O)cc1	20.2%	-1.6%	6.6%	4.5%	-12.5%	10.1	/	/	/
COc1ccc(Br)cc1CNc1ccc2[nH]c(=O)[nH]c2c1	-3.3%	27.1%	17.0%	1.1%	-4.8%	-8.1	/	/	/
O=C(CC(C(=O)N1CCc2ccccc21)n1ccnc1)N1CCc2ccccc2C1 (centres undefined)	-22.8%	31.6µM*	2.0%	2.8%	-5.5%	4.3	?	10.5%	2.1%
Cn1c(=O)c2c(ncn2CN2CCN(Cn3cnc4c3c(=O)n(C)c(=O)n4C)CC2)n(C)c1=O	/	/	8.6%[14.2 µM]	/	/	/	/	/	/
NCCc1cnc(-c2cccc(C(F)(F)F)c2)[nH]1	6.8%	/	/	3.0%	1.3%	0.6	/	/	/
CCOc1ccc(C(=O)CSc2nnc3ccccn23)cc1	-0.4%	-0.6%	5.8%	-1.5%	-2.9%	1.1	/	/	/
Cn1ncc(N=Cc2c(O)ccc3ccccc23)c1C(=O)Nc1cccc(Cl)c1	?	44.7µM*	-0.2%	-0.2%	-2.0%	?	/	/	118.0%
CCc1ccc(NC(=O)c2sc3nc(C)c(Cl)c(C)c3c2N)cc1	/	/	/	-0.1%	4.5%	/	/	/	/
CCc1cccc(C)c1NC(=O)CSc1nc2ccc(N3C(=O)c4ccccc4C3=O)cc2s1	?	13.8%	7.4%	-11.7%	-2.2%	7.8	/	/	/
C/C(=N/Nc1ccc2ccccc2n1)c1ccccc1O	/	/	-6.5%[14.2 µM]	/	/	/	/	/	/
CCn1c(=O)c2ccccc2n(Cc2cccc(C)c2)c1=O	5.7%	-7.5%	/	/	/	0.9	/	/	/
N#CC(C#N)=C1C=C2C=C(N3CCCCC3)CCC2CC1 (centres undefined)	?	?	63.5%	-13.7%	8.3%	/	0.142µM*	126µM*	198.7%
CCOc1cc(/C=C2\C(=O)NN(c3ccccc3)C2=O)cc([N+](=O)[O-])c1O	?	?	-10.4%	-5.2%	-4.9%	-6.5	/	/	/
COc1ccc2occ(C(=O)c3ccc(N)cc3)c2c1	25.6%	?	/	/	/	3.8	36.8%	35.7%	-1.1%
Cc1nc2nc(-c3cccs3)cn2nc1C	-0.7%	35.5µM*	14.3%	-7.1%	-3.8%	?	126µM*	-2.9%	-1.2%
C/C(=N\Nc1nc2ccccc2c(=O)n1O)c1ccco1	17.4%	?	/	/	/	-1.2	?	?	?
CCCCOCCOCCOC(C)=O	/	/	/	2.4%[201 µM]	-5.2%[201 µM]	/	/	/	/
Cc1cccc(-n2c(C)cc(C=C3C(=O)c4ccccc4C3=O)c2C)c1	?	31.6µM*	-13.1%	13.9%	-0.7%	?	142µM*	?	41.3%
Cc1cc(N)c2cc(NC(=O)Nc3ccc4nc(C)cc(N)c4c3)ccc2n1	15.8µM*	/	14.9%[14.2 µM]	/	/	-29.9	8.95µM*	?	9.68µM*
COc1ccc(C2OC34CCCCC3C(C#N)(C#N)C2(C#N)C(=N)O4)cc1 (centres undefined)	?	28.2µM*	-90.2%	-20.2%	5.0%	?	142µM*	113µM*	-3.1%
CN1C(=O)C(=O)/C(=C(/O)c2ccc(Br)cc2)C1c1ccc(Cl)cc1 (centres undefined)	18.0%	-2.9%	/	/	/	-2.2	/	/	/
OC(Cn1cncn1)(c1ccc(F)cc1)c1ccc(Cl)cc1 (centres undefined)	-5.7%	89.1µM*	/	/	/	1.3	?	-18.5%	-0.6%
Cc1ccccc1S(=O)(=O)NC1OC(=O)C(Cl)=C1Cl (centres undefined)	0.4%	?	3.2%	-10.0%	-1.1%	1.9	44.8µM*	159µM*	?

Screening data deposited in PubChem by National Center for Advancing Translational Sciences (NCATS).
